# Experimental data as given in PubChem BioAssay.
# For some of these results: Potency and affinity values are given separately. Active and inactive are the calls of the source.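 How the source made its calls, unless noted: active means normalized viability below 100% at a tested concentration; inactive means the rest.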
# Legend:
# [1] = liver-stage malaria parasite growth inhibition, primary screen, cell-based, HepG2, luciferase luminescence, HepG2 viability (AID 624349; in the data active means parasite load remaining mostly below about 12%, no sharp cut-off; inactive means mostly above about 10%;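 further: 100% = mean of DMSO negative control wells on the same plate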); settings: P. berghei liver stage in HepG2, luciferase luminescence, concentration not given here; parasite load remaining: stronger effect = lower value; viability: measured here: HepG2 viability without parasites
# [2] = sensitizers of A549 cells to miR-34 induction, primary screen, imaging, A549 dox-inducible miR-34, nuclei and caspase counts (AID 1347080;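 active means compounds whose cell count with miR-34 switched on is under 0.7 times the count with it off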); settings: A549 miR-34 inducible, Hoechst nuclei count, 48 h
# [3] = inhibitors of Cryptococcus chitosan production, flow cytometry, Cibacron Brilliant Red staining (AID 1347148; call rule not given here;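 further: compound exposure lasted three days at 37 degrees C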); settings: Cryptococcus neoformans chitosan, stronger effect = lower value; at 10 µM unless noted
# [4] = survival rescue of mitochondrial mutant cells in low glucose, primary screen, MELAS cybrids, Rieske KO mouse fibroblasts, CellTiter-Glo (AID 1508586;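 active means mean z-score across replicates of 1.96 or higher in either the MELAS or the Rieske mutant cell line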;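 further: z relative to plate mean and SD of compound and empty wells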)
# [5] = test system: Hepatitis C virus NS3 helicase; experiment: HCV NS3 helicase inhibitors, primary screen, biochemical, fluorescence polarization, LOPAC1280 library (AID 687035; in the data active means inhibition above about 37%); settings: Purified HCV NS3 helicase, Cy5-dT15 ssDNA binding fluorescence polarization; stronger effect = higher value; concentration not given here
# [6] = Cy5 fluorescence quenching or enhancement artefacts, artefact control for HCV NS3 helicase inhibitor project, biochemical, LOPAC1280 (AID 687037; call rule not given here); settings: Cy5-DNA-NS3h complex fluorescence interference counterscreen
# [7] = phospholipid biosynthesis inhibitors in animal cells, primary screen, cell-based, LOPAC library, screen 4 (AID 1347384; call rule not given here); settings: phospholipid biosynthesis inhibition screen, at 10 µM
# [8] = ovarian cancer cell viability with rucaparib, profiling panel, oncology-focused library, rucaparib conditional (AID 1508598); settings: patient-derived ovarian cancer cells, CellTiter-Glo viability, 144 h, stronger effect = lower value
# [9] = polyglutamine-triggered caspase-3 activation inhibitors, cell-based (AID 1583); settings: polyglutamine-induced caspase-3 activation, cell assay; stronger effect = higher value;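 tested at 10 µM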
# [10] = suppressors of polyQ aggregation in yeast, 75Q-TubU reporter (AID 1593); settings: Yeast 75Q polyglutamine aggregation reporter
# [11] = rescue of polyQ-huntingtin neuronal dysfunction in worms, whole organism, C. elegans mechanosensory neurons, N-terminal huntingtin (AID 1599); settings: touch response, stronger effect = higher value
# [12] = inhibitors of mitochondrial cytochrome c release, biochemical, purified mitochondria (AID 1603); settings: stronger effect = lower value;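 further: mouse liver mitochondria challenged with calcium chloride; signal normalized to the plate average as 100%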
# [13] = inhibitors of polyQ protein aggregation (AID 1604); settings: polyglutamine-induced protein aggregation inhibition assay; stronger effect = higher value; tested at 2.5 µM
# [14] = enhancers of glutamate uptake in motor neurons, MN-1 cell line (AID 1612); settings: MN-1 motor neuron cells, stronger effect = higher value;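 further: tested at 1 µM final; 0% = mean of DMSO vehicle wells on each plate; positive means more glutamate uptake than control and negative means less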
# [15] = reducers of polyQ inclusions in PC12 cells, cell-based, NGF-treated PC12, GFPQ80 (AID 1614); settings: PC12 NGF-treated GFP-polyQ80 inclusion reduction;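 further: lower means fewer inclusions and 0 means no inclusions at all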
# [16] = suppressors of polyglutamine aggregation in yeast, 75Q-TubH (AID 1616); settings: S. cerevisiae 75Q-TubH polyglutamine aggregation suppression; stronger effect = higher value
# [17] = stronger effect = lower value, cell number ratio, induced over uninduced
# [18] = measured here: relative caspase fold change +Dox/-Dox
# [19] = measured here: total cells with miR-34 induction, stronger effect = lower value
# [20] = measured here: total cells without miR-34 induction
# [21] = MELAS cybrid survival, CellTiter-Glo 48 h, stronger effect = higher value
# [22] = Rieske KO mouse fibroblast survival, CellTiter-Glo 72 h
smiles,measurement,setting,value
CN1[C@@H]2CC(=O)C[C@H]1[C@H](O)C2,parasite load remaining,[1],87.8% (inactive)
same,viability,[1],81.1%
same,fold change,[2]; [17],0.914 (inactive)
same,fold change,[2]; [18],0.592
same,cell count,[2]; [19],8350
same,cell count,[2]; [20],9140
C=C1[C@@H](O)[C@]23C[C@@H]1[C@@H](O)C[C@H]2[C@@]12C4[C@@H]3C[C@@H]1[C@@](C)(CC[C@@H]2O)CN4CC,parasite load remaining,[1],76.8% (inactive)
same,viability,[1],104%
same,fold change,[2]; [17],0.894 (inactive)
same,fold change,[2]; [18],0.861
same,cell count,[2]; [19],8910
same,cell count,[2]; [20],9970
COc1cc2c(c(OC)c1OC)-c1ccc(O)c(=O)cc1[C@@H](N)CC2,parasite load remaining,[1],106% (inactive)
same,viability,[1],105%
same,fold change,[2]; [17],0.884 (inactive)
same,fold change,[2]; [18],1.33
same,cell count,[2]; [19],5720
same,cell count,[2]; [20],6460
C=C[C@]12CN(C)[C@@H]3[C@H]4COC(CC41)[C@]1(C(=O)Nc4ccccc41)[C@@H]32,parasite load remaining,[1],100% (inactive)
same,viability,[1],94.8%
same,fold change,[2]; [17],0.845 (inactive)
same,fold change,[2]; [18],1.55
same,cell count,[2]; [19],8470
same,cell count,[2]; [20],10000
CC(Cc1ccccc1)NCCC(c1ccccc1)c1ccccc1 (centres undefined) (tested in a mixture with another compound),parasite load remaining,[1],65.1% (inactive)
same,viability,[1],77.8%
same,fold change,[2]; stronger effect = lower value,0.804 (inactive)
same,fold change,[2]; [18],1.52
same,cell count,[2]; [19],5460
same,cell count,[2]; [20],6790
CC[C@H]1C2C[C@H]3[C@@H]4N(C)c5ccccc5C45C[C@H](C2[C@H]5O)N3[C@@H]1O (some centres undefined),parasite load remaining,[1],126% (inactive)
same,viability,[1],98.7%
same,fold change,[2]; [17],0.84 (inactive)
same,fold change,[2]; [18],1.31
same,cell count,[2]; [19],8780
same,cell count,[2]; [20],10400
CC(=O)NC1C(OC2OC(CC(O)C3OC(n4ccc(=O)[nH]c4=O)C(O)C3O)C(O)C(O)C2NC(=O)/C=C\CC(C)C)OC(CO)C(O)C1O (centres undefined),fold fluorescence,[3],7.24 [at 69.6 µM] (inactive)
CCN1C[C@]2(COC)C(O)C[C@H](OC)[C@]34C1[C@H]([C@H](OC)[C@H]23)[C@]1(OC(C)=O)[C@H]2[C@@H](OC(=O)c3ccccc3)[C@@](O)(C[C@H]24)[C@@H](OC)[C@@H]1O (some centres undefined),fold fluorescence,[3],4.31 [at 77.4 µM] (inactive)
C[C@@H]1O[C@@H](O[C@@H]2C=C3CCC4C(CC[C@]5(C)[C@@H](c6ccc(=O)oc6)CC[C@]45O)[C@@]3(C)CC2)[C@H](O)[C@H](O)[C@H]1O (some centres undefined),parasite load remaining,[1],0.58% (inactive)
same,viability,[1],13.4%
same,fold change,[2]; [17],1.51 (inactive)
same,fold change,[2]; [18],0.74
same,cell count,[2]; [19],696
same,cell count,[2]; [20],460
C=C1[C@@H](O)C2O[C@@]3(CCC2O[C@@H]1C(O)C[C@H](C)C1O[C@@]2(CCCCO2)CC[C@H]1C)CC[C@@H](/C=C/[C@@H](C)[C@@H]1CC(C)=C[C@@]2(O[C@H](C[C@@](C)(O)C(=O)O)CCC2O)O1)O3 (some centres undefined),fold fluorescence,[3],14.3 [at 6.2 µM] (inactive)
COCCCOc1ccnc(CS(=O)c2nc3ccccc3[nH]2)c1C (centres undefined),z-score,[4]; [21],1.01 (inactive)
same,z-score,[4]; [22],0.105
CC1=C2C[C@@H]3[C@H](CC=C4C[C@H](O)CC[C@]43C)[C@H]2CC[C@@]12O[C@H]1C[C@@H](C)CN[C@@H]1[C@@H]2C,fold fluorescence,[3],14.9 [at 121.5 µM] (inactive)
CCCCCCCCCCCCCC(=O)O[C@H]1[C@H](C)[C@]2(O)[C@H](C=C(CO)C[C@@]3(O)C(=O)C(C)=C[C@H]23)[C@H]2C(C)(C)[C@@]12OC(C)=O,fold fluorescence,[3],4.29 [at 81.1 µM] (inactive)
C[C@H]1C2Cc3ccc(O)cc3[C@@]1(C)CCN2CC1CC1,inhibition,[5],0% (inactive)
same,fluorescence ratio (interference),[6],1 (inactive)
same,outcome,[7],inactive
C/C(=C\c1csc(C)n1)[C@H]1C[C@@H]2O[C@]2(C)CCC[C@H](C)[C@H](O)[C@@H](C)C(=O)C(C)(C)[C@H](O)CC(=O)O1,viability,"[8]; at 0.000305 µM, OCI-C5x cells, with rucaparib 10 µM, 100% = cells with rucaparib alone",47% (active)
same,viability,"[8]; at 0.000305 µM, OCI-C5x cells, without rucaparib",25.7% (active)
same,viability,"[8]; at 0.000305 µM, OCI-P5x cells, with rucaparib 20 µM, 100% = cells with rucaparib alone",57.2% (active)
same,viability,"[8]; at 0.000305 µM, OCI-P5x cells, without rucaparib",15.5% (active)
same,viability,"[8]; at 0.00122 µM, OCI-C5x cells, with rucaparib 10 µM, 100% = cells with rucaparib alone",36.1% (active)
same,viability,"[8]; at 0.00122 µM, OCI-C5x cells, without rucaparib",27.1% (active)
same,viability,"[8]; at 0.00122 µM, OCI-P5x cells, with rucaparib 20 µM, 100% = cells with rucaparib alone",48.9% (active)
same,viability,"[8]; at 0.00122 µM, OCI-P5x cells, without rucaparib",17.2% (active)
same,viability,"[8]; at 0.00488 µM, OCI-C5x cells, with rucaparib 10 µM, 100% = cells with rucaparib alone",39.5% (active)
same,viability,"[8]; at 0.00488 µM, OCI-C5x cells, without rucaparib",27.9% (active)
same,viability,"[8]; at 0.00488 µM, OCI-P5x cells, with rucaparib 20 µM, 100% = cells with rucaparib alone",48% (active)
same,viability,"[8]; at 0.00488 µM, OCI-P5x cells, without rucaparib",17.6% (active)
same,viability,"[8]; at 0.0195 µM, OCI-C5x cells, with rucaparib 10 µM, 100% = cells with rucaparib alone",34.8% (active)
same,viability,"[8]; at 0.0195 µM, OCI-C5x cells, without rucaparib",27.5% (active)
same,viability,"[8]; at 0.0195 µM, OCI-P5x cells, with rucaparib 20 µM, 100% = cells with rucaparib alone",47.2% (active)
same,viability,"[8]; at 0.0195 µM, OCI-P5x cells, without rucaparib",16.3% (active)
same,viability,"[8]; at 0.0781 µM, OCI-C5x cells, with rucaparib 10 µM, 100% = cells with rucaparib alone",35.3% (active)
same,viability,"[8]; at 0.0781 µM, OCI-C5x cells, without rucaparib",27.6% (active)
same,viability,"[8]; at 0.0781 µM, OCI-P5x cells, with rucaparib 20 µM, 100% = cells with rucaparib alone",45.8% (active)
same,viability,"[8]; at 0.0781 µM, OCI-P5x cells, without rucaparib",16.3% (active)
same,viability,"[8]; at 0.313 µM, OCI-C5x cells, with rucaparib 10 µM, 100% = cells with rucaparib alone",40.6% (active)
same,viability,"[8]; at 0.313 µM, OCI-C5x cells, without rucaparib",35.3% (active)
same,viability,"[8]; at 0.313 µM, OCI-P5x cells, with rucaparib 20 µM, 100% = cells with rucaparib alone",44.8% (active)
same,viability,"[8]; at 0.313 µM, OCI-P5x cells, without rucaparib",15.9% (active)
same,viability,"[8]; at 1.25 µM, OCI-C5x cells, with rucaparib 10 µM, 100% = cells with rucaparib alone",45.2% (active)
same,viability,"[8]; at 1.25 µM, OCI-C5x cells, without rucaparib",38.5% (active)
same,viability,"[8]; at 1.25 µM, OCI-P5x cells, with rucaparib 20 µM, 100% = cells with rucaparib alone",39.6% (active)
same,viability,"[8]; at 1.25 µM, OCI-P5x cells, without rucaparib",16.1% (active)
same,viability,"[8]; at 5 µM, OCI-C5x cells, with rucaparib 10 µM, 100% = cells with rucaparib alone",45.4% (active)
same,viability,"[8]; at 5 µM, OCI-C5x cells, without rucaparib",40.3% (active)
same,viability,"[8]; at 5 µM, OCI-P5x cells, with rucaparib 20 µM, 100% = cells with rucaparib alone",43.9% (active)
same,viability,"[8]; at 5 µM, OCI-P5x cells, without rucaparib",15.4% (active)
C=CCC1(CC(C)C)C(=O)NC(=O)NC1=O,inhibition,[9],-3.41%
same,score,[10],0.97
same,rescue above control,[11],1.21
same,cytochrome c release ratio,[12],0.94
same,inhibition of aggregation,[13],7.48%
same,glutamate uptake change,[14],5.4%
same,inclusion score,[15],2
same,aggregation suppression score,[16],1.15
same,z-score,[4]; [21],0.0849 (inactive)
same,z-score,[4]; [22],0.0147
